{"source": "PubChem BioAssay (NCI)", "note": "Several values for one entry are separate records, joined by “and”; a condition that tells them apart may be missing. Equal values may be shown once. This is part of a sample that, as a whole, favours compounds with a hit. Of some 83,000 tested, about 20% had one in any assay.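 Interpretation: 100, growth as untreated; towards 0, rising growth inhibition; 0, no net growth; 0 to -100, cell death. Compounds scoring below 10 were considered active.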 A number with no mark means an inactive call. Activity calls are given as the source filed them.", "data": [{"test_system": "MDA-MB-468 breast", "assay": "NCI-60 one-dose screen, 48 h (100 = growth as untreated, 0 = no growth, -100 = all killed)", "conditions": "10 µM unless noted", "values": [{"smiles": "C=CCCCCOc1ccccc1-c1cnc(OCCCCC=C)n1C", "growth": "25.5%"}, {"smiles": "O=CN1N=C(c2ccc(F)cc2)CC1c1cccc(Nc2ccnc3cc(C(F)(F)F)ccc23)c1", "note": "(stereo not given)", "growth": "29.2%"}, {"smiles": "COc1ccc(NC2=CC(=O)C(C)=C(C)C2=O)cc1", "growth": "57%"}, {"smiles": "NC[C@@H]1O[C@H](O[C@@H]2[C@@H](CO)OC(O[C@@H]3[C@@H](O)[C@H](N)C[C@H](N)[C@H]3OC3O[C@H](CN)[C@@H](O)[C@H](O)[C@H]3N)[C@@H]2O)[C@H](N)[C@@H](O)[C@@H]1O", "note": "(stereo not given in full)", "growth": "110%"}, {"smiles": "CN(C)CCn1c(=O)c2ccccc2n2nc3ccccc3c12", "growth": "105%"}, {"smiles": "O=C1N(Cc2ccccc2Cl)c2ccccc2C12NN=C(c1cccc(Cl)c1)S2", "note": "(stereo not given)", "growth": "-29.6% (active)"}, {"smiles": "COc1ccc(NC(=O)c2cc3ccccc3nc2Nc2cc(OC)c(OC)c(OC)c2)cc1", "growth": "75.2%"}, {"smiles": "COc1cccc(Cn2c(-c3nonc3N)nc3ccccc32)c1", "growth": "-12.2% (active)"}, {"smiles": "COc1ccc(CCN2C(=O)CSC2=S)cc1OC", "growth": "-2.77% (active)"}, {"smiles": "CN1C(=O)CN2CCc3ccccc3C2c2cc(Cl)ccc21", "note": "(stereo not given)", "growth": "115%"}, {"smiles": "Cc1c2ccccc2nc2c1ccc1cccnc12", "growth": "89.8%"}, {"smiles": "CCN1C(=O)N(CC)C2C1NN=C1SCC(=O)N12", "note": "(stereo not given)", "growth": "18.2%"}, {"smiles": "CN(C)c1ccc(/C=C/C(=O)c2ccccc2)cc1", "growth": "90.3%"}, {"smiles": "CCOC(=O)CSCCC#N", "growth": "109%"}, {"smiles": "Fc1ccc(CNc2c3ccccc3nc3ccccc23)c(F)c1", "growth": "-4.03% (active)"}, {"smiles": "O=C(Cn1nnc([N+](=O)[O-])n1)c1ccccc1", "growth": "99.2%"}, {"smiles": "O=[N+]([O-])c1cc(-c2ccccc2)c(O)c([N+](=O)[O-])c1", "growth": "71.5%"}, {"smiles": "C=C1c2nc3ccccc3n2C=C(c2ccc(Cl)cc2)N1Cc1ccc(OC)cc1", "growth": "80.8%"}, {"smiles": "O=C(O)C#Cc1ccc(Cl)cc1", "growth": "101%"}, {"smiles": "C=C(C)[C@@H]1CC[C@]2(COCCC#N)CC[C@]3(C)[C@H](CC[C@@H]4[C@@](C)(CCCNCCC#N)[C@H](C(=C)C)CC[C@]43C)[C@@H]12", "growth": "16.3% [100 µM]"}, {"smiles": "O=C1c2ccccc2NC(n2sc3ccccc3c2=O)N1c1ccccc1", "note": "(stereo not given)", "growth": "106%"}, {"smiles": "N/C(=N\\C(N)=N\\c1nc2ccccc2s1)c1ccncc1Cl", "growth": "90.3%"}, {"smiles": "COc1ccc(-c2nc3cc(C(=O)NCc4ccccc4)ccc3n2C2CCCCC2)cc1", "growth": "98.4%"}, {"smiles": "CN1C(=O)N(C)C2Nn3c(s/c(=C\\c4ccccc4)c3=O)=NC21", "note": "(stereo not given)", "growth": "95.4%"}, {"smiles": "Cc1ccc(C2=Nc3c(N)ncnc3NC(c3cccc(Nc4ccnc5cc(C(F)(F)F)ccc45)c3)C2)cc1", "note": "(stereo not given)", "growth": "24.8%"}, {"smiles": "CN(C)c1ccc2cc(-c3nc4ccccc4s3)c(N)nc2c1", "growth": "56.9%"}, {"smiles": "Nc1cc2[nH]c(=O)c3ccccc3c2cc1Br", "growth": "-50.6% (active)"}, {"smiles": "O=C(N/N=C/c1ccc(O)cc1O)c1cccnc1", "growth": "6.57% (active)"}, {"smiles": "O=C(NNc1nc2cc(F)ccc2n2c(CN3CCOCC3)ccc12)c1ccccc1", "growth": "-27.9% (active)"}, {"smiles": "O=c1[nH]c(-c2ccncc2)nc2sc3c(c12)CCCCCC3", "growth": "99.2%"}, {"smiles": "CC(C)(C)c1ccc(O)c(CNC2CCCCC2)c1", "growth": "87% and 87.7%"}, {"smiles": "CC1=CC(C)(C)Nc2ccc(Cc3ccc4c(c3)C(C)=CC(C)(C)N4)cc21", "growth": "-12.4% (active)"}, {"smiles": "CCC(c1ccccc1)C(CC)c1ccc(O)c(O)c1", "note": "(stereo not given)", "growth": "90.9%"}, {"smiles": "COc1cc(OC)cc(-c2n/c(=C\\c3c(O)[nH]c4ccc(OC)cc34)cc3c2=Nc2ccccc2-3)c1", "growth": "88.4%"}, {"smiles": "Clc1ccc(N2CCN(CCCN3CCN(c4cccc(Cl)c4)CC3)CC2)cc1", "growth": "23.5%"}, {"smiles": "CCCCCCNC(=O)Oc1ccc(/C(=C(\\C)c2ccccc2)c2ccc(OCCN(CC)CC)cc2)cc1", "growth": "74.9%"}, {"smiles": "C=C/C(C)=C/C[C@]1(C)[C@H](C)[C@@H](OC(=O)CCC)[C@H](O)[C@@]23C(=C[C@H](OC)C[C@@H]12)[C@@H](OC(=O)CCC)O[C@H]3OC(C)=O", "growth": "-69% (active)"}, {"smiles": "O=C(NN=C1CCCCC1)C(=O)NN=C1CCCCC1", "growth": "113%"}, {"smiles": "C#C[C@]1(O)CCC2C3CCc4cc(OC5CCCC5)ccc4C3CC[C@@]21C", "note": "(stereo not given in full)", "growth": "69.1%"}, {"smiles": "O=C1NC(=S)S/C1=C\\c1cccc([N+](=O)[O-])c1", "growth": "106%"}]}]}
